High-throughput results from PubChem.
In the library only some 10% were active in any assay of this set; here they are far more common.
HP1b binding inh = HTS for Inhibitors of HP1-beta Chromodomain Interactions with Methylated Histone Tails. Chromobox protein homolog 1 (Homo sapiens), P83916. AlphaScreen HP1-beta / biotin-H3K9me3 peptide binding. Potency, µM (highest dose often 114 µM), inactives show at the top dose activity change, negative = inhibition, hits mostly inhibitors. 0.56% of 390,000 active. AID 540317, 2011; also: nearly all actives have a fitted effect of over 70% in size
Target sequence (P83916 whole entry, looked up): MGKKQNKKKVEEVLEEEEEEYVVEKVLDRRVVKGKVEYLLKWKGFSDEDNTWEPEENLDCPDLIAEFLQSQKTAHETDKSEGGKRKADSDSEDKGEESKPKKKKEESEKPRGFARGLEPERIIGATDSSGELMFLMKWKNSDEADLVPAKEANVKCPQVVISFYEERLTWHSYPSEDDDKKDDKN
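Compound inhibition of the preformed complex between 50 nM HP1-beta and 50 nM biotinylated H3K9me3 peptide was read by AlphaScreen. Buffer was PBS pH 7.4 with 0.01% Tween-20. Incubations ran 30 min at room temperature, with 10 ug/mL donor/acceptor beads.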
BAZ2B inh = qHTS Assay for Inhibitors of BAZ2B; Bromodomain adjacent to zinc finger domain protein 2B (Homo sapiens), Q9UIF8; AlphaScreen BAZ2B-H3K14Ac peptide displacement; Potency, µM (series often up to 114 µM), for the others: top-dose activity change, negative = inhibition, usual class: inhibitors; 4.4% of 360,000 active; AID 504333, 2011; also: % is scaled to controls: 0 for no effect and ±100 for the full control effect; nearly all actives have a fitted effect of over 60% in size
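Protein-peptide AlphaScreen: BAZ2B 50 nM, b-H3K14Ac 50 nM, 1x PBS pH 7.4 + 0.01% Tween-20. Preincubation 30 min RT; cpd 30 min RT (top 110 uM); beads 20 min RT, light-protected.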
GLS inhibitor = qHTS for Inhibitors of Glutaminase (GLS); Glutaminase kidney isoform, mitochondrial (Homo sapiens), O94925; GLS enzymatic activity, qHTS titration; Potency, µM (top dose mostly 45.5 µM), without a hit: at the top dose activity change, negative = inhibition, usual class: inhibitors; 0.21% of 410,000 active; AID 624170, 2012; also: % is scaled to controls: 0 for no effect and ±100 for the full control effect
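hKGA; 45 mM KH2PO4 pH 8.2 + 0.02% Tween-20; cpd via pin tool; 1 mM Gln soln; GluOx/HRP/Amplex Red; RT 30 min; fluor. t0 & final.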
JMJD2A Tudor = qHTS Assay for Inhibitors of JMJD2A-Tudor Domain | Lysine-specific demethylase 4A (Homo sapiens), O75164 | AlphaScreen JMJD2A-Tudor / H3K4me3 peptide binding | Potency, µM (doses to about 114 µM), inactives show at the highest dose activity change, negative = inhibition, hits mostly inhibitors | 4.4% of 390,000 active | AID 504339, 2011; also: % is scaled to controls: 0 for no effect and ±100 for the full control effect; nearly all actives have a fitted effect of over 50% in size
G9a inh = qHTS Assay for Inhibitors of Histone Lysine Methyltransferase G9a; Histone-lysine N-methyltransferase EHMT2 (Homo sapiens), Q96KQ7; G9a H3K9 monomethylation, AlphaScreen, 2 h; Potency, µM (top dose mostly 102 µM), without a hit: at the highest dose activity, negative = inhibition, most hits filed as inhibitors; 8.8% of 350,000 active; AID 504332, 2011; also: % is scaled to controls: 0 for no effect and ±100 for the full control effect; nearly all actives have a fitted effect of over 75% in size
Target sequence (Q96KQ7 913-1193 limits assumed): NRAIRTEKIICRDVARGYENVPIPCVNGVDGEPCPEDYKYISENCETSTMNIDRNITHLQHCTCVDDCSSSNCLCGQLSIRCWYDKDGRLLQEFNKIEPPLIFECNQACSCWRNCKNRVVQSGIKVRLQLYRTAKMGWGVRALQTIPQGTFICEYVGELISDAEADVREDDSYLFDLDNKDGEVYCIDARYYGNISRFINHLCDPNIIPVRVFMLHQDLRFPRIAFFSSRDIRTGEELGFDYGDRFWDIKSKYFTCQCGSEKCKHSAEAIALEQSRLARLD
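Enzyme 20 nM + cpd, 15 min RT; add b-H3K9 pep 500 nM / SAM 20 uM; 2 h RT; anti-H3K9me1 Ab 0.5 ug/mL + SA donor / anti-rabbit acceptor beads 20 ug/mL each, 10 min; AlphaScreen read.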
L3MBTL1 block = qHTS Assay for the Inhibitors of L3MBTL1; AlphaScreen L3MBTL1–H3K9me1 peptide binding; Potency, µM (top dose mostly 57.1 µM), for the others: at the top dose activity, negative = inhibition, actives largely listed as inhibitors; 0.66% of 230,000 active; AID 485360, 2010; also: % is scaled to controls: 0 for no effect and ±100 for the full control effect; nearly all actives have a fitted effect of over 60% in size
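Read-out is AlphaScreen signal from streptavidin donor and nickel chelate acceptor beads (10 ug/mL final each) bridging L3MBTL1 (50 nM) and biotinylated K9-monomethylated H3(1-15) peptide (75 nM), after 30 min compound exposure at room temperature.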
Starred values were filed as active, the others as inactive; ? = inconclusive; . = no result shown; [ ] = another dose, or the depositor's remark. Calls follow the shape of the dose curve; as a rule, active = well fitted curve in the direction sought with a large enough effect; inconclusive = small, poorly fitted or top-dose-only effect, or another doubt; inactive = no such curve, though single readings can be large; an effect the other way counts as inactive or inconclusive. Potency is read from the fitted curve at half-maximal effect.

SMILES	HP1b binding inh	BAZ2B inh	GLS inhibitor	JMJD2A Tudor	G9a inh	L3MBTL1 block
COc1ccc(S(=O)(=O)N(CC(=O)Nc2ccc3c(c2)OCO3)c2ccc(C)cc2)cc1	14%	?	1%	-21%	-44%[59 µM]	.
CC1CCc2sc(C(=O)Nc3ccc(N4CCOCC4)cc3)cc2C1 (stereo not given)	?	?	10%	?	32µM*	-2%
CS(=O)(=O)c1ccc2nc(NC(=O)Nc3ccc(Cl)cc3)sc2c1	25%	-29%	-1%	-15%	?	11%
COCCCNC(=O)CCCN1C(=O)CCn2nc(-c3cn(C)c4ccccc34)cc21	27%[57 µM]	1%	5%	0%	19%[59 µM]	.
CCOC(=O)c1cc2c(=O)n3ccccc3nc2n(Cc2ccco2)c1=NC(=O)c1ccc(C)c(C)c1	25%	3%	-7%	6%	-3%[59 µM]	.
O=C(Nc1ccc2nc(SCCOc3ccccc3)sc2c1)c1cccs1	65%	0%	-7%	-8%	17%[59 µM]	.
COc1ccc(C2SCCN2C(=S)Nc2ccc(F)cc2)cc1 (stereo not given)	-14%	5%	-5%	3%[57.1 µM]	40µM*	8%
CCC(Sc1nc2nccnc2c(=O)n1Cc1ccc(OC)cc1)C(=O)NC1CCCCC1 (stereo not given)	35%	-11%	-3%	6%	11%[59 µM]	.
CC(C)N1CCN(Cc2ccncc2)CC1CCO (stereo not given)	42%	-2%	1%	-13%	.	9%
O=C(Nc1ccc(NC(=S)NC(=O)c2ccco2)cc1)c1ccc(Br)cc1	.	.	-2%	.	.	.
Cc1ccc(-n2nc(C)c3c2OC(N)=C(C#N)C3c2ccoc2)cc1 (stereo not given)	0%	?	-5%	-36%	?	?
O=C(CN1CCCCC1)c1c[nH]c2ccccc12	48%	45%	-1%	11%	.	29%
CC1=C(C(=O)Nc2ccc(C)cc2C)C(c2ccc[nH]2)n2ncnc2N1 (stereo not given)	24%[57 µM]	5%	5%	-3%	15%[59 µM]	.
CN(C)NC(=S)Nc1cccc(C(F)(F)F)c1	28%	0%	2%	7%	.	7%
O=c1[nH]c2c(s1)C(c1ccccc1)C1C3CCC(C3)C1S2 (stereo not given)	5%	-22%	2%	-28%	45µM*	.
O=c1c(C(c2ccccc2)c2c(O)sc3ccccc3c2=O)c(O)sc2ccccc12	22%	28µM*	8%	-9%	?	.
Oc1ccc(NCc2ccccc2OCc2ccc(Cl)cc2)cc1	5%	-25%	7%	?	7.9µM*	.
COc1ccc(C(Nc2ccccn2)c2c(NC(=O)c3ccco3)sc(C)c2C)cc1 (stereo not given)	6%	?	-6%	?	45µM*	-8%
Cc1ccc(S(=O)(=O)N(C(=O)c2ccco2)c2cc3sc(=O)oc3c3ccccc23)cc1	?	?	-1%	?	1.8µM*	-10%
O=C(O)c1cccc(NC2=C(Cl)C(=O)c3ccccc3C2=O)c1	?	45µM*	9%	56µM*	7.1µM*	-14%
O=C(O)c1ccccc1N/N=C/c1cc(Br)cc(Br)c1O	-24%	45µM*	?	?	.	-2%
Cc1ccc(C(=O)NC2(O)C(=O)c3ccccc3C2=O)cc1C	15%	-20%	-6%	-4%	50µM*	.
O=C(COC(=O)/C=C/c1ccc([N+](=O)[O-])cc1)Nc1ccc2[nH]c(=O)[nH]c2c1	9%	5%	6%	-14%	50µM*	-3%
CCOC(=O)c1c[nH]n(-c2ccccc2)c1=O	31%	-6%	21%	-8%	-36%	.
CCCCN(Cc1ccco1)C(=O)C1CCCN(c2ncnc3c2nc2n3CCCCC2)C1 (stereo not given)	37%	?	-5%	?	79µM*	.
SMILES	HP1b binding inh	BAZ2B inh	GLS inhibitor	JMJD2A Tudor	G9a inh	L3MBTL1 block
N#C/C(=N/Nc1ccccc1[N+](=O)[O-])C(N)=S	12%	-18%	12%	-22%	1.1µM*	.
Cc1c(F)c(N2CCNC(C)C2)cc2c1c(=O)c(C(=O)O)cn2C1CC1 (stereo not given)	.	.	-3%	.	-23%[12.7 µM]	.
COc1ccc(Cl)cc1NC(=O)c1cc(S(=O)(=O)NC2CCCCCC2)ccc1F	29%	3%	-2%	-17%	3%[59 µM]	.
Cn1c(SCC(=O)c2ccc3c(c2)OCCO3)nnc1C(F)(F)F	25%	-32%	-1%	-26%	56µM*	-15%
CCOC(=O)c1cccc(NC(=S)NC(=O)c2cccnc2)c1	31%	-19%	14%	-8%	50µM*	-2%
CN1CCC(OC(=O)c2cc3cc(Cl)cc(Cl)c3oc2=O)CC1	12%	-22%	1%	-21%	?	-1%
CCCCCOc1ccc(Br)cc1CSC(=N)N	14%	6%	-6%	-31%	-12%[59 µM]	3%
Cc1cc(=O)n(CNC(=O)c2ccccc2)c(=S)[nH]1	10%	2%	-2%	56µM*	15%[12.7 µM]	.
O=[N+]([O-])c1cc([N+](=O)[O-])c(Oc2cccc(Cl)c2Cl)cc1NN1CCCCC1	-18%	?	7%	?	?	-6%
O=C1NC(=S)SC1=Cc1ccccc1C(=O)O	.	.	50%	.	.	.
C#CCOCCOCCOCCNc1nc(N2CCN(C(=O)[C@H](CCC(=O)O)n3cc([C@@H](N)[C@H](C)CC)nn3)CC2)nc(N2CCN(C(=O)[C@H](CCCCN)n3cc([C@@H](N)CC(N)=O)nn3)CC2)n1	-14%	.	-1%	5.6µM*	.	-7%
O=C(O)CCNC(=O)/C(=C/C=C/c1ccccc1)NC(=O)c1ccccc1	19%	-3%	-2%	-18%	40µM*	.
CC(=O)c1ccc2c(c1)C1C=CCC1C(c1ccncc1)N2 (stereo not given)	-9%	50µM*	5%	?	?	-22%
CCOc1cc(CNc2ccc3c(c2)OCCO3)cc(Br)c1OC	-69%	22µM*	-3%	40µM*	4µM*	.
Cc1ccc(OCC(O)CN2CC3(C)CC2CC(C)(C)C3)cc1 (stereo not given)	?	?	15%	1.1µM*	20µM*	8%
